Drawing on PubChem BioAssay (NCI), this text covers growth for 16 compounds.

The panel holds about 83,000 compounds, 20% with a hit somewhere; the sample as a whole holds those more often.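 Cell lines were cultured in 96-well plates, exposed to a single compound concentration, and assessed for percent growth 48 hours later.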 Unmarked numbers belong to inactive results. The source made the active and inactive calls. How the source made its calls: active means growth percent below 10; inactive means the rest.

Test in all cases: NCI-60 one-dose screen, 48 h (100 = growth as untreated, 0 = no growth, -100 = all killed)
Common to all, as to details: 10 µM unless noted

Assay [1] deals with SK-MEL-2 melanoma.
In assay [2] the test system is EKVX NSCLC.
Assay [3] deals with SN12C renal.
The subject of assay [4] is TK-10 renal.
For assay [5], the system named is ACHN renal.
Assay [6] relates to CAKI-1 renal.
For assay [7], the system named is A498 renal.
Assay [8] deals with CCRF-CEM leukemia.
Assay [9] deals with MOLT-4 leukemia.
Assay [10] deals with SR leukemia.
The test system of assay [11] is RPMI-8226 leukemia.
Assay [12] deals with OVCAR-8 ovarian.
Assay [13] relates to OVCAR-5 ovarian.
The subject of assay [14] is OVCAR-4 ovarian.
For assay [15], the system named is SK-OV-3 ovarian.
In assay [16] the test system is IGROV1 ovarian.
Assay [17] deals with OVCAR-3 ovarian.
The subject of assay [18] is HS 578T breast.
For assay [19], the system named is NCI/ADR-RES ovarian.
In assay [20] the test system is UO-31 renal.

Regarding `Cc1nc(Nc2ccc(S(=O)(=O)Nc3cc(C)on3)cc2)c2ccccc2n1`, the growth was 102% in assay [1]; 90% in assay [2]; 102% in assay [3]; 99.7% in [4]; 107% in [5]; 90.7% in assay [6]. In addition, the growth is 94.3% in [7]; 103% in assay [8]; 104% in [9]; 111% in assay [10]; 111% in assay [11]; 104% in assay [12]. For the same compound, the growth is 101% in assay [13]; 105% in assay [14]; 93% in assay [15]; 96.9% in [16]; 103% in assay [17]; 108% in assay [18]. In addition, the growth in assay [19] is 107%.

With `Cc1ccc(S(=O)(=O)NN/C(N)=N\S(=O)(=O)c2cc(C)c(Cl)cc2SCc2ccccc2)cc1`, the growth is 86.9% in assay [1]; 107% in assay [2]; 101% in assay [3]; 130% in [4]; 91% in [7]; 74.1% in assay [8]. Besides, the growth is 61.3% in assay [9]; 70.4% in assay [10]; 34.1% in [11]; 109% in assay [12]; 89.2% in [13]; 89.5% in [14]. In addition, the growth in [15] was 102%; in assay [17] it was 121%; in [19] it was 97.1%.

For `CCN(CC)CCOc1ccc(/C(=C(\C)c2ccc(F)c(OC)c2)c2ccc(Cl)cc2)cc1`, the growth in assay [1] was 67.7%; in assay [2] it was 56.4%; in [3], 38%; in assay [4], 49.5%; in assay [5] it was 25.8%; in assay [6], 17.1%. Moreover, the growth in assay [7] was 48.1%; in assay [8], 13.9%; in [9] it was -1.16% (active); in [10], -22.2% (active); in assay [12] it was 17.4%; in [13], 40.9%. Further, the growth in assay [14] was 26.6%; in [15], 54%; in assay [16] it was 29.7%; in assay [17], 16.6%; in assay [18], 16%; in [19] it was 39.8%.

On to `COc1ccc(-c2nnc(SCC(=O)NC3=NN=C(c4ccccc4)CS3)o2)cc1`, for which the growth in assay [1] is 103%; in assay [2] it was 101%; in assay [3] it was 99.8%; in [4] it was 106%; in assay [5] it was 99.6%; in assay [7] it was 86.4%. Also, the growth in [9] is 83.9%; in assay [10], 86.6%; in assay [12] it was 83%; in assay [13], 102%; in [14], 100%; in assay [15] it was 93.5%. Also, the growth in assay [16] is 108%; in assay [17], 107%; in assay [18] it was 97.3%; in [19], 104%.

`CCOC(=O)Cc1csc2nc(-c3ccccc3)nn12`: the growth in assay [1] was 114%; in [2], 105%; in [20], 97%; in assay [4] it was 126%; in assay [5] it was 99.7%; in assay [6], 111%. Moreover, the growth in assay [7] was 90.4%; in assay [8], 103%; in [9] it was 111%; in assay [10], 98.8%; in [11] it was 113%; in assay [12], 98.3%. Further, the growth was 92.9% in assay [13]; 105% in assay [14]; 115% in assay [15]; 104% in assay [16]; 117% in assay [17]; 103% in assay [18]. Further, the growth in assay [19] was 104%.

Take `Cn1nnnc1-c1ccc(N)cc1`: the growth is 89% in assay [1]; 93.8% in [2]; 79% in assay [20]; 97.3% in assay [4]; 98.7% in [5]; 93.2% in [6]. Also, the growth in assay [7] was 108%; in assay [8], 100%; in [9] it was 92.5%; in [10], 87.6%; in assay [11], 103%; in [12], 107%. In addition, the growth was 94.1% in [13]; 100% in assay [14]; 95.8% in assay [15]; 99.2% in [16]; 101% in [17]; 96.8% in [18]. Moreover, in [19], the growth is 98.1%.

As for `COc1ccc(/C(C)=C(\c2ccc(Cl)cc2)c2ccc(OCCN3CCCCCC3)cc2)cc1F`, the growth in assay [1] was 74.5%; in [2], 57.7%; in assay [3] it was 57.4%; in [4], 81.7%; in assay [5], 64.5%; in assay [6], 22.6%. Besides, the growth in assay [7] was 77.6%; in [8], 36.2%; in assay [9], 26.6%; in assay [10] it was -12.6% (active); in [11], -9.96% (active); in assay [12], 63.7%. The growth in [13] is 58.9%; in [14] it was 36%; in assay [15], 71.5%; in assay [16], 56.8%; in assay [17], 54.9%; in assay [18] it was 44.1%. Further, the growth in assay [19] is 65.7%.

Turning to `CCOC(=O)c1nnn(C(Cc2ccccc2Cl)C(=O)OCC)c1C` (stereo not given), the growth in assay [1] was 107%; in [2] it was 106%; in [20], 89.7%; in assay [4] it was 96.6%; in [5], 104%; in assay [6], 90.8%. For the same compound, the growth in [7] was 103%; in assay [8] it was 88.5%; in assay [9] it was 94.6%; in assay [10] it was 93.7%; in assay [11], 96.3%; in [12], 96.7%. Moreover, the growth in assay [13] is 106%; in assay [14], 104%; in assay [15], 102%; in assay [16] it was 112%; in assay [17], 111%; in assay [18], 94.3%. Also, the growth in assay [19] is 107%.

On to `N#Cc1c(Oc2ccc([N+](=O)[O-])cc2)nc2sc3cc(Cl)ccc3n2c1=N`, for which the growth in assay [1] was 84.5%; in [2] it was 84%; in assay [3] it was 91%; in assay [4], 49.9%; in assay [5], 100%; in [6] it was 111%. Also, the growth was 100% in assay [7]; 96.5% in [8]; 77.3% in assay [9]; 92.2% in assay [10]; 83.6% in assay [11]; 63.4% in assay [12]. The growth is 120% in assay [13]; 53.1% in assay [14]; 67.1% in assay [15]; 77.7% in assay [16]; 107% in assay [17]; 41.8% in assay [18]. The growth in assay [19] was 86%.

Take `N#C/C(=C\c1ccc(Br)cc1)n1nnc2ccccc21`: the growth is -1.82% (active) in assay [1]; 20% in [2]; 8.47% (active) in [3]; 1.55% (active) in assay [4]; 1.73% (active) in [6]; 8.29% (active) in assay [8]. For the same compound, the growth in assay [9] was 9.75% (active); in [10], 11.7%; in assay [12], 17.3%; in assay [13], 7.66% (active); in assay [14] it was 6.76% (active); in [16], 1.96% (active). In addition, the growth in [17] was -31.8% (active); in assay [18] it was 19.4%; in [19], -6.66% (active).

On to `Cl.Fc1c[c-]c(-c2ccccn2)c(F)c1.[Pt].c1ccc([PH+](C[PH+](c2ccccc2)c2ccccc2)c2ccccc2)cc1`, for which the growth was -74.6% (active) in [1]; -84.4% (active) in assay [2]; -70.3% (active) in [3]; -81.4% (active) in [4]; -97.8% (active) in assay [5]; -91% (active) in [6]. For the same compound, the growth in [9] is -38.9% (active); in [10] it was -25.4% (active); in [12] it was -19.6% (active); in assay [13] it was -81.8% (active); in assay [14] it was -93.4% (active); in assay [16], -75.9% (active). The figures for the growth in [17], in assay [18] and in assay [19] were -93.8% (active), -25.2% (active) and -38.8% (active), respectively.

As for `Cl.[Pt].[c-]1ccccc1-c1ccccn1.c1ccc(P(c2ccccc2)C([PH+](c2ccccc2)c2ccccc2)[PH+](c2ccccc2)c2ccccc2)cc1`, the growth was -2.53% (active) in assay [1]; 10.8% in [2]; 9.75% (active) in assay [3]; 21.1% in [4]; 4.96% (active) in [5]; -5.66% (active) in assay [6]. In addition, the growth in [8] is 14.5%; in assay [9], 13.8%; in assay [12], 15.6%; in assay [13], 22.7%; in [14], 21.3%; in [16], 17.2%. Further, the growth was 7.92% (active) in assay [18] and 60.7% in assay [19].

For the compound `CN(C)S(=O)(=O)n1cnc([C@@H]2[C@@H]3C(=O)OC[C@@H]3C[C@]23N=CN(Cc2ccccc2)C3=O)c1`, the growth in assay [1] was 176%; in [2], 111%; in [3], 104%; in assay [4], 112%; in assay [5], 102%; in [6], 97.3%. The growth is 99.5% in [7]; 20.7% in [9]; -8.51% (active) in assay [11]; 107% in assay [12]; 96.7% in assay [13]; 79.6% in [14]. Further, the growth in [15] was 107%; in [16] it was 113%; in [17], 105%; in [18] it was 100%; in [19] it was 102%.

Regarding `Cc1cc(-c2noc(C(F)(F)F)n2)ccc1N1CCN(c2cc(C(=O)N(C)C)no2)CC1`, the growth was 73% in assay [1]; 49.5% in assay [2]; 83% in assay [3]; 81.2% in [4]; 63.9% in [5]; 67.7% in assay [6]. The growth in assay [8] was 65.3%; in assay [9], 71.5%; in assay [10], 52.9%; in assay [12] it was 68.1%; in [13], 102%; in assay [14] it was 64.9%. Moreover, the growth in [16] was 92.1%; in [17], 83.9%; in assay [18], 89.1%; in assay [19] it was 69.5%.

For the compound `CCCCCCCCn1cc(C2=C(c3coc4ccc(OC)cc34)C(=O)NC2=O)c2ccccc21`, the growth is 107% in assay [1]; 102% in assay [2]; 102% in assay [3]; 97.6% in assay [4]; 103% in assay [5]; 99.7% in assay [6]. For the same compound, the growth in assay [8] was 99%; in assay [9], 125%; in assay [10], 119%; in [11], 119%; in [12], 94.2%; in [13], 90.8%. In addition, the growth was 106% in assay [14]; 104% in [16]; 107% in assay [17]; 101% in assay [18]; 101% in assay [19].

Take `CC1(C)C(=O)/C(=C\c2cccnc2)C[C@]2(C)[C@H]3CC=C4[C@@H]5C[C@@](C)(C(=O)O)CC[C@]5(C)CC[C@@]4(C)[C@]3(C)CC[C@@H]12`: the growth in assay [1] is 96.8%; in [2], 95.8%; in [3], 94.2%; in [4], 101%; in assay [5] it was 95.8%; in [6], 86.9%. Also, the growth in [7] was 100%; in [8] it was 81.8%; in assay [9] it was 87.2%; in [11], 71.5%; in [12], 89.7%; in [13], 107%. Further, the growth in assay [14] was 90.6%; in assay [15] it was 94.9%; in assay [16], 103%; in assay [17] it was 98.3%; in assay [18], 99.2%; in [19] it was 102%.
